Measurements published in PubChem BioAssay AID488890 (Southern Research Specialized Biocontainment Screening …, 2010).
The whole screen tested about 320,000 compounds, of which about 1,300 (0.41%) were called active. Not shown: some 3% with an inconclusive outcome. How the calls were made is not given here. Only a sample is shown. Entries with a potency or affinity are not part of this list.

experiment: growth inhibition of non-replicating M. tuberculosis (AID 488890); settings: Mycobacterium tuberculosis non-replicating, at 25 µM, stronger effect = higher value;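 further: plate controls were DMSO cells for no effect and high antibiotic wells for full effect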

Row | Structure (SMILES) | inhibition
1 | O=C(NNc1cccc(Cl)n1)Nc1ccc(F)cc1 | 9.17%
2 | CCCCC(=O)N(CCOC)c1nnc(-c2ccc(OC)cc2)s1 | 11.8%
3 | CCC(=O)N1c2ccc(S(=O)(=O)N3CCN(CC)CC3)cc2CC1C (configuration not stated) | -2.95%
4 | Cc1nc2c(=O)oc3ccccc3c2n1-c1ccccc1 | 66.8%
5 | Cn1c(C(F)(F)F)nc2c(=O)oc3ccccc3c21 | 71.2%
6 | Cc1cc(Cl)c2oc(C(=O)N3CCN(c4cccc(C)n4)CC3)c(C)c2c1 | 22.3%
7 | CCOC(=O)N1CCC(=NNC(=O)c2cc3ccccc3cc2O)CC1 | 31.9%
8 | O=C(NN=C1CCCC1)c1ccccc1O | 8.13%
9 | N=c1n(Cc2ccccc2)c2ccccc2n1CC(O)c1ccco1 (configuration not stated) | 2.91%
10 | Cc1ccc(Cn2c(=N)n(CC(O)c3ccco3)c3ccccc32)cc1 (configuration not stated) | 18.9%
11 | CC1CCC/C(=C\Nc2ccc(C(=O)O)cc2)C1=O (configuration not stated) | -12.5%
12 | CC1CCC/C(=C\Nc2ccc(O)cc2)C1=O (configuration not stated) | 13.7%
13 | O=C1c2cccc(OCC(=O)N3CCCc4ccccc43)c2CCN1Cc1cccnc1 | 15.4%
14 | O=C(NC1CCCC1)c1cc(-c2ccccc2O)on1 | 4.68%
15 | O=C(NC1CCCCC1)c1cc(-c2cccs2)on1 | 43.1%
16 | CN(Cc1cccs1)C(=O)COC(=O)CNC(N)=O | 2.55%
17 | CCc1ccc(C(=O)c2cncc(Br)c2)cc1 | 70%
18 | O=C(c1ccccc1)c1cncc(Br)c1 | 19%
19 | Cc1ccc(C)n1-c1ccc(N2CCOCC2)c([N+](=O)[O-])c1 | -3.61%
20 | Cc1nn(C)c(C)c1NC(=S)Nc1ccc(S(=O)(=O)Nc2ncccn2)cc1 | -12.7%
21 | CCC/C=C(\CCC)C(NC(=O)CCc1ccccc1)c1ccc(C(F)(F)F)cc1 (configuration not stated) | -8.64%
22 | Cc1ccc(O)c(C)c1 | -0.5%
23 | Cc1cc(C(c2ccc(O)cc2)c2cc(C)c(O)cc2C)c(C)cc1O | 19.6%
24 | CN(C)CCCn1c(-c2ccccc2)nc(=S)c2c1CCCC2 | 3.62%

Row | Structure (SMILES) | inhibition
25 | CN(C)CCN1C(=O)C2C(C(=O)Nc3cc(Cl)cc(Cl)c3)C3C=CC2(O3)C1C(=O)NC1CCCCC1 (configuration not stated) | 5.38%
26 | COc1ccc(OCCCC(=O)OCC(=O)Nc2nnc(-c3ccccc3)o2)cc1 | 24.6%
27 | CC(C)c1ccc(OCC(=O)NCCO)cc1 | -10.9%
28 | Cc1ccc(CN2CCN(c3ccccc3Cl)CC2)o1 | -0.79%
29 | Clc1ccccc1N1CCN(Cc2ccc(Br)o2)CC1 | 19.6%
30 | Cc1cccc(N2CCN(Cc3ccoc3)CC2)c1C | 11.8%
31 | Cc1cccc(N2CCN(Cc3ccc(Br)o3)CC2)c1C | 51.8%
32 | Cc1ccccc1N1CCN(Cc2cc3c(cc2[N+](=O)[O-])OCO3)CC1 | 45.5%
33 | Cc1ccccc1N1CCN(Cc2ccc(Br)o2)CC1 | 35.5%
34 | CCOc1ccc(N=C2SCC(=O)N2CC)cc1 | 25.3%
35 | O=C(Nc1cccc([N+](=O)[O-])c1)NC1CCS(=O)(=O)C1 (configuration not stated) | -1.42%
36 | CSc1ccccc1NC(=O)CN(C)CC(=O)Nc1c(F)cccc1F | 6.62%
37 | O=C1c2cccc3cccc(c23)C(=O)N1CCCc1n[nH]c(=S)n1-c1ccccc1 | -14.7%
38 | C=CCN(C)NC(=O)Nc1ccccc1 | 6.98%
39 | Cc1c(NC(=O)CCCCCN2C(=O)c3ccccc3C2=O)c(=O)n(-c2ccccc2)n1C | -3.66%
40 | COc1cc(C(=O)N2CCC(NC(=O)C(Cc3ccccc3C)NC(C)=O)CC2)cc(OC)c1OC (configuration not stated) | 3.5%
41 | Cc1c(Br)c([N+](=O)[O-])nn1CC(=O)c1ccccc1 | -6.01%
42 | Cc1nc([N+](=O)[O-])c(Br)n1CC(=O)c1cccc([N+](=O)[O-])c1 | 68.4%
43 | Cc1nc([N+](=O)[O-])cn1CC(=O)c1ccc(Cl)cc1 | -12.5%
44 | COC(=O)Cn1c(C)nc([N+](=O)[O-])c1Br | -5.82%
45 | COc1ccc(OC)c(C(c2nnnn2CC2CCCO2)N2CCN(C)CC2)c1 (configuration not stated) | 9.88%
46 | COc1ccc(F)cc1S(=O)(=O)Nc1ccncc1 | 10.8%
47 | N/C(COc1ncn(-c2ccccc2)n1)=N\S(=O)(=O)c1ccccc1 | 20.4%
48 | CCOC(=O)C1CCCN(Cc2nc(N)nc(Nc3ccccc3)n2)C1 (configuration not stated) | 42%

Row | Structure (SMILES) | inhibition
49 | O=C(NC1CCCC1)c1nc2c(nnn2Cc2ccccc2Cl)c(=O)[nH]1 | 79.4%
50 | O=C(NC1CC1)c1nc2c(nnn2Cc2ccccc2Cl)c(=O)[nH]1 | 17.4%
51 | Cn1c(CCc2ccccc2)nnc1SCC(=O)N1CCCC1 | -11.6%
52 | N#CC(C#N)=c1ccc2c(c1)N1C(c3ccccc3)=CC(c3ccccc3)C3CCCCC31N=2 (configuration not stated) | -0.07%
53 | O=C1NC2(CCCCC2)N=C1c1ccccc1 | -21.1%
54 | CCOc1ccc(OCC(O)CNC2CCN(Cc3ccccc3)CC2)cc1 (configuration not stated) | 35%
55 | CC(C)(c1ccccc1)c1ccc(OCC(O)CN2CCCC2)cc1 (configuration not stated) | 50%
56 | CC(C)(C)c1ccc(-n2ncc3c2CCCC3NC(=O)CN2CCOC2=O)cc1 (configuration not stated) | 10.9%
57 | COC(=O)Nc1ccc(S(=O)(=O)N2c3ccccc3CCC2C)cc1 (configuration not stated) | 47.6%
58 | Cc1ccc(S(=O)(=O)N2CCC(C(=O)OC(C)C(=O)N(C)c3ccccc3)CC2)cc1C (configuration not stated) | 36%
59 | CCCCOc1ccc(Cn2c(=O)oc3ccccc32)cc1 | 59%
60 | CC(C)Oc1ccc(Cn2c(=O)oc3ccccc32)cc1 | 72%
61 | CCSc1ncc(C)cc1[N+](=O)[O-] | -10.3%
62 | O=C(c1cccs1)N1CCN(Cc2ccccn2)CC1 | -6.8%
63 | Cc1cccc(Cn2c(Cc3ccccc3)nc3ccccc32)c1 | 46.2%
64 | COCCOc1cc(N)c(Cl)cc1Cl | 10.4%
65 | CCOC(=O)COc1cc(N2C(=O)CSCC2=O)c(Cl)cc1Cl | -8.36%
66 | CN(C)/C=N/c1ncc(-c2ncc(C(F)(F)F)cc2Cl)cn1 | -8.2%
67 | CCn1nccc1C(=O)Nc1cccc(C)c1C | 5.9%
68 | COc1ccc(CC(C)CC(=O)Nc2ccc(OC)cc2)cc1 (configuration not stated) | 49.1%
69 | Cc1ccc2c(c1)c(C1=NC(=S)NC1=O)c(O)n2C | -2.45%
70 | C=CCn1c(O)c(N=O)c2ccccc21 | -1.03%
71 | C=CCn1c(O)c(C2=c3ccccc3=NC2=O)sc1=Nc1ccc(O)cc1 | 30.7%
72 | O=C1N=c2ccccc2=C1c1c(O)[nH]c2c(C(F)(F)F)cccc12 | 27.4%

Row | Structure (SMILES) | inhibition
73 | CCn1c(O)c(C2=c3ccccc3=NC2=O)c2cc(Br)ccc21 | 73.8%
74 | O=C1N=c2ccccc2=C1c1[nH]c(=S)[nH]c1O | 9.01%
75 | CC(C(=O)N1CCN=C1c1ccccc1)N1C(=O)c2ccccc2C1=O (configuration not stated) | -7.08%
76 | O=C(CN1C(=O)NC2(CCCCC2)C1=O)Nc1ccc(Cl)cc1 | -0.81%
77 | C/C(=N/NC(=O)CCC(=O)Nc1ccc(Br)cc1)c1ccc(Br)cc1 | -21.4%
78 | O=C(NCc1ccccc1)c1ccco1 | 64.3%
79 | O=C(NNC(=O)c1ccco1)c1ccccc1 | -6.91%
80 | Cc1ccc(/C=C2\SC(=S)N(CCC(=O)NCCCN3CCOCC3)C2=O)cc1 | 8.18%
81 | CCOc1ccc(C(=O)c2cc([N+](=O)[O-])ccc2Cl)cc1 | 6.56%
82 | O=C(c1ccc(S(=O)(=O)Nc2ccccc2)cc1)N1CCC1 | -11.7%
83 | CCCNC1=C(C)C(=O)C2=C(C1=O)C(COC(N)=O)[C@]1(OC)C3NC3CN21 (some centres not stated) | 55.1%
84 | COc1ccc(CCNC(=O)c2cc3cccc(OC)c3oc2=O)cc1OC | 0.35%
85 | COc1cccc2cc(C(=O)NCc3ccc(Cl)cc3)c(=O)oc12 | 57.8%
86 | CCN(CC)c1ccc2cc(C(N)=O)c(=N)oc2c1 | 31.1%
87 | CCN(CC)c1ccc2cc(C(C)=O)c(=O)oc2c1 | 3.33%
88 | Cn1c(=O)c(=O)n(C)c2cc(S(=O)(=O)N3CCN(Cc4ccccc4)CC3)ccc21 | 5.19%
89 | Nc1nc(-c2ccc3ccccc3c2)c(C2(O)C(=O)Nc3c(Br)cc(F)cc32)s1 (configuration not stated) | 0.16%
90 | COc1ccc(Cl)cc1NC(=O)CSc1nc(=O)n(CCN(C)C)c2c1CCCC2 | 16.1%
91 | Clc1ccccc1N/N=C/c1ccc2c(c1)OCO2 | 28.4%
92 | CN(CC(=O)NCCc1ccc(F)cc1)Cc1ccccc1 | 20.9%
93 | CC(=O)N(C1=C(N)C(=O)c2ccccc2C1=O)c1ccccc1 | 4.83%
94 | CCC(=O)N(C1=C(NC(C)C)C(=O)c2ccccc2C1=O)C(C)C | 8.66%
95 | CC(CCc1ccccc1)NC(=O)CN(C)Cc1ccc(F)cc1 (configuration not stated) | 18%
96 | COC(=O)/C(=C/c1c[nH]c2ccccc12)[N+](=O)[O-] | 9.02%

Row | Structure (SMILES) | inhibition
97 | COc1ccc2cc(Br)ccc2c1CC(=O)NCC1CCCO1 (configuration not stated) | 14.2%
98 | O=S(=O)(c1ccc2c(c1)OCCO2)N1CCN(S(=O)(=O)c2ccco2)CC1 | 16.7%
99 | c1ccc(CSc2ccc(-c3ccccn3)nn2)nc1 | 36.2%
100 | c1ccc(-c2ccc(SCc3cccnc3)nn2)nc1 | 63.6%
101 | CCOC(=O)/C=C/C(=O)OCC(=O)Nc1ccc(Cl)cn1 | 0.76%
102 | CS(=O)(=O)c1cnc(-c2ccccc2)nc1Oc1ccc(Cl)cc1 | -7.01%
103 | O=P(O)(CCc1ccncc1)CN1CCCCC1 | -7.55%
104 | Cc1cc(N/N=C/c2ccc(N(C)C)cc2)c2ccccc2n1 | -1.58%
105 | COc1ccc(Nc2cc(C)nc3ccccc23)cc1 | 36.9%
106 | COc1ccc(Nc2cc(C)nc3ccc(OC)cc23)cc1 | 41.2%
107 | COc1cccc2c(N/N=C/c3ccccc3)cc(C)nc12 | 3.67%
108 | COc1ccccc1/C=N/Nc1cc(C)nc2ccc(C)cc12 | -9.66%
109 | COc1ccc2nc(C)cc(NCc3ccc(F)cc3)c2c1 | 38.9%
110 | COc1ccc(C(=O)COC(=O)C(CCSC)NC(=O)COc2ccccc2)c(OC)c1 (configuration not stated) | 30.9%
111 | COc1ccccc1OCC(=O)NCc1n[nH]c(=O)c2ccccc12 | -15.2%
112 | O=C(COc1cccc2c1CCN(Cc1ccccc1)C2=O)N1CCCCC1 | 10.8%
113 | CCCC(=O)C1=C(O)C(C(=O)OC)C(C)(C)CC1=NCCc1ccc(OC)c(OC)c1 (configuration not stated) | 19%
114 | CCOc1ccc(-c2csc(NC(=O)CSCC(=O)O)n2)c2ccccc12 | 11.9%
115 | Cc1cccc(N/C(N)=N/c2nc(CSc3ccc(Cl)cc3)cc(=O)[nH]2)c1 | -0.84%
116 | CN(Cc1ccc(F)cc1)C(=O)C(Cc1ccccc1)NC(=O)c1ccccc1 (configuration not stated) | -6.89%
117 | COc1ccc(Cc2nnc(NC(=O)c3ccc(C)cc3)s2)cc1OC | -7.61%
